Values joined by “and” are separate entries in the source; they are usually repeats but may differ in a detail not shown here. Equal values may be shown once. Records with an inconclusive call do not appear. Active and inactive are the calls of the source. Calls follow the shape of the dose curve; as a rule, active = well fitted curve in the direction sought with a large enough effect in the repeat runs; inconclusive = weak or mixed curves; inactive = no such curve, though single readings can be large; an effect the other way counts as inactive or inconclusive.
Assays:
[1] = qHTS assay to identify small molecule antagonists of the glucocorticoid receptor (GR) signaling pathway - cell viability counter screen (AID 720693); also: nearly all actives have a fitted effect of over 55% in size
[2] = qHTS assay for identifying genotoxic compounds that show differential cytotoxicity against isogenic chicken DT40 cell lines with known DNA damage response pathways - wild type cell line (AID 743012); also: nearly all actives have a fitted effect of over 60% in size; also: potency is read from the fitted curve at half-maximal effect
Summary of the method: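 First, wild type DT40 cells were plated at 300 per well and equilibrated about 0.5 h at 37 C/5% CO2. Next, compounds in DMSO were added and exposure lasted 40 h. Finally, CellTiter-Glo was added for 30 min at room temperature and luminescence recorded.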

[3] = qHTS assay for identifying genotoxic compounds that show differential cytotoxicity against isogenic chicken DT40 cell lines with known DNA damage response pathways - Rev3 mutant cell line (AID 743014); also: nearly all actives have a fitted effect of over 55% in size; also: potency is read from the fitted curve at half-maximal effect
[4] = qHTS assay for identifying genotoxic compounds that show differential cytotoxicity against isogenic chicken DT40 cell lines with known DNA damage response pathways - Rad54/Ku70 mutant cell line (AID 743015); also: nearly all actives have a fitted effect of over 60% in size; also: potency is read from the fitted curve at half-maximal effect
[5] = qHTS assay to identify small molecule antagonists of the androgen receptor (AR) signaling pathway - cell viability counter screen (AID 743033; also: nearly all actives have a fitted effect of over 45% in size)
[6] = qHTS assay to identify small molecule antagonists of the androgen receptor (AR) signaling pathway using the MDA cell line - cell viability counter screen (AID 743041; also: nearly all actives have a fitted effect of over 45% in size)
Summary of the method: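 MDA-kb2 AR-luc cells (MMTV-luciferase, AR/GR responsive) treated with compounds plus R1881 agonist for 16 h at 37C. CellTiter-Fluor added at 15.5 h; fluorescence read after 30 min in the same wells.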

Measured: Potency

CC1CS(=O)(=O)CCN1/N=C/c1ccc([N+](=O)[O-])o1 (stereo not drawn)
inactive: all assays above

CNC[C@@H]1CC[C@@H](N)[C@@H](O[C@H]2[C@H](O)[C@@H](O[C@H]3OC[C@](C)(O)[C@H](NC)[C@H]3O)[C@H](N)C[C@@H]2N)O1
inactive: all assays above

CC(=O)Nc1c(I)c(C(=O)O)c(I)c(N(C)C(C)=O)c1I
inactive: all assays above

CN[C@@H]1[C@@H](O)[C@@H](O[C@@H]2[C@@H](O)[C@H](O[C@H]3O[C@H](CN)[C@@H](O)[C@H](O)[C@H]3O)[C@@H](N)C[C@H]2NC(=O)C(O)CN)OC[C@]1(C)O (stereo partly drawn)
inactive: all assays above

Nc1ncnc2c1ncn2CCOCP(=O)(O)O
inactive: all assays above

CC1(C)S[C@@H]2[C@H](NC(=O)Cc3ccccc3)C(=O)N2[C@H]1C(=O)O
inactive: all assays above

CC(C(=O)O)c1ccc(C2CCCCC2)c2ccccc12 (stereo not drawn)
inactive: all assays above

NC[C@@H]1O[C@H](O[C@H]2[C@@H](O)[C@H](O[C@@H]3[C@@H](O)[C@H](N)C[C@H](N)[C@H]3O[C@H]3O[C@H](CN)[C@@H](O)[C@H](O)[C@H]3N)O[C@@H]2CO)[C@H](N)[C@@H](O)[C@@H]1O
inactive: all assays above

CC(=O)Oc1cccc(C(=O)O)c1OC(C)=O
inactive: all assays above

O=C(O)c1ccc(OCCn2ccnc2)cc1
inactive: all assays above

Nc1ncnc(Nc2ccc(Cl)cc2)n1
inactive: all assays above

CO[C@@H]1[C@@H](O[C@@H]2O[C@H](C)[C@@H](O[C@H]3C[C@@](C)(O)[C@@H](OC(=O)CC(C)C)[C@H](C)O3)[C@H](N(C)C)[C@H]2O)[C@@H](CC=O)C[C@@H](C)[C@@H](O)/C=C/C=C/C[C@@H](C)OC(=O)C[C@H]1O
active: [2] 2.66 µM and 3.76 µM | [3] 5.96 µM and 7.5 µM | [4] 6.68 µM and 9.44 µM
inactive: all other assays above

COc1ccc(CNCC(O)COc2ccc3[nH]c(=O)ccc3c2)cc1OC (stereo not drawn)
inactive: all assays above

CO/N=C(\C(=O)N[C@@H]1C(=O)N2C(C(=O)O)=CCS[C@H]12)c1csc(N)n1
inactive: all assays above

COc1c(O[C@@H]2O[C@H](CO)[C@@H](O)[C@H](O)[C@H]2O)cc2c(c1OC)-c1ccc(SC)c(=O)cc1[C@@H](NC(C)=O)CC2
inactive: all assays above

C/C(=C(\CCOC(=O)c1ccccc1)SS/C(CCOC(=O)c1ccccc1)=C(/C)N(C=O)Cc1cnc(C)nc1N)N(C=O)Cc1cnc(C)nc1N
active: [2] 10.6 µM | [3] 23.7 µM | [4] 26.6 µM
inactive: [1] | [5] | [6]

CCC(C)[C@@H](N)C(=O)O (stereo partly drawn)
inactive: all assays above

CCCCC(O)c1ccccc1 (stereo not drawn)
inactive: all assays above

CN(C(=O)CO)c1c(I)c(C(=O)NCC(O)CO)c(I)c(C(=O)NCC(O)CO)c1I (stereo not drawn)
inactive: all assays above

COc1cc2[nH]c(C)c(CCN3CCN(c4ccccc4)CC3)c2cc1OC
active: [2] 18.8 µM | [3] 26.6 µM | [4] 29.8 µM
inactive: all other assays above

C=CCOc1ccc(CC(=O)O)cc1Cl
inactive: all assays above

O=C1NC(=O)[C@H]2[C@@H]1[C@@H]1C=C[C@H]2C1
inactive: all assays above

CN1[C@@H]2CC[C@H]1CC(OC(c1ccccc1)c1ccccc1)C2 (stereo partly drawn)
active: [2] 5.31 µM and 13.3 µM and 6.68 µM | [3] 5.31 µM and 8.41 µM and 4.22 µM | [4] 8.41 µM and 23.7 µM and 11.9 µM
inactive: [1] | [5] | [6]

— PubChem BioAssay (Tox21)
